Values joined by “and” are separate entries in the source; they are usually repeats but may differ in a detail not shown here. Equal entries are not always repeated. Results filed as inconclusive are left out. Where a call stands in place of a potency, no number is given. The source holds several records for some structures; these can differ, active in one and inactive in another. Active and inactive are the calls of the source. Calls follow the shape of the dose curve; as a rule, active = well fitted cell-killing curve with a large enough effect in the repeat runs; inconclusive = weak or mixed curves, or effect the other way; inactive = flat fitted curve, though single readings scatter.
Assay: qHTS RealTime-Glo MT Cell Viability Assay in HEK293 cells - 16 hour (AID 1224872); also: nearly all actives have a fitted effect of over 50% in size; as to activity change, negative = cytotoxicity: top concentration of the series differs between compounds
Conditions: RealTime-Glo luminescence; series mostly up to 76.8 µM; activity change, negative = cytotoxicity: at the top concentration
Description: National Center for Advancing Translational Sciences [NCATS]
NIH Chemical Genomics Center [NCGC]
U.S. Environmental Protection Agency [EPA]
National Institutes of Environmental Health Sciences [NIEHS]
National Toxicology Program [NTP]
U.S. Food and Drug Administration [FDA]
Measure of cell viability is critical in the cell-base assay. Analysis of cell viability is necessary for the characterization of cell responses to cytotoxic drugs and environmental stress. A RealTime-Glo MT Cell Viability Assay to monitor cell viability in real time of continues cell culture during 40 hours of compound treatment was used to screen Tox21 10K library compounds in Hek293 cells. The RealTime-Glo MT Cell Viability Assay is a nonlytic, homogeneous, bioluminescent method to measure cell viability in real time using a simple, plate-based method. The assay involves adding NanoLuc luciferase and a cell-permeant prosubstrate to cells in culture. Viable cells reduce the proprietary prosubstrate to generate a substrate for NanoLuc luciferase. This substrate diffuses from cells into the surrounding culture medium, where it is rapidly used by the NanoLuc Enzyme to produce a luminescent signal. The signal correlates with the number of viable cells, making the assay well suited for cytotoxicity studies.
Tox21 Assay Protocol Summary:
The mixture of Hek293 cell suspension and reagents were dispensed at 600cells/6 ul/well in 1536-well tissue culture treated black solid bottom plates using a Multidrop dispenser. After the assay plates were incubated at a 37 C/5% CO2 incubator for 5 hours, 23 nL of compounds dissolved in DMSO, positive and negative controls was transferred to the assay plate by a pintool work station. The plates were incubated at 37 C for 40 hours. The luminescence intensity were measured at 0h, 8h, 16h, 24h, 32h and 40h time points using ViewLux plate reader during compound treatment.
Potency is read from the fitted curve at half-maximal effect.

For `C=C1C2CCC(C2)C1(C)C` (stereo not given), which Potency is on record?
The Potency was “inactive”.

Which Potency does the source give for `CC1CC(OC(=O)c2ccccc2O)CC(C)(C)C1` (stereo not given) here?
Its Potency is “inactive”.

For `CC(C)NCC(O)COc1cccc2ccccc12` (stereo not given), which Potency is on record?
Its Potency is “inactive”.

For `NC(=O)/N=N/C(N)=O`, which Potency is on record?
The Potency was “inactive”.

For `O=C1N=C(O)CN1/N=C/c1ccc(-c2ccc([N+](=O)[O-])cc2)o1`, which Potency is on record?
The Potency was “inactive”.

For `CC(=O)Nc1ccc(C(=O)O)cc1`, which Potency is on record?
Its Potency is “inactive”.

Which Potency does the source give for `CC1Cc2ccccc2N1NC(=O)c1ccc(Cl)c(S(N)(=O)=O)c1` (stereo not given) here?
Its Potency is “inactive”.

With `O=C(O)c1cc(-c2ccccc2)nc2ccccc12` as the molecule, how does the Potency read?
The Potency was “inactive”.

With `Cc1ccc(C)c(C)c1` as the molecule, how does the Potency read?
Its Potency is “inactive”.

For `CCCCCCCCCCC=CC1CC(=O)OC1=O` (stereo not given), which Potency is on record?
Its Potency is “inactive”.

For `CC1=C(CC(=O)O)c2cc(F)ccc2/C1=C\c1ccc(S(C)=O)cc1` (stereo not given), which Potency is on record?
Its Potency is “inactive”.

With `Cc1ccc(C(=O)O)o1` as the molecule, how does the Potency read?
Its Potency is “inactive”.

For `Oc1ccc2ccccc2c1`, which Potency is on record?
The Potency was “inactive”.

Which Potency does the source give for `O=S(=O)(O)c1cc(S(=O)(=O)O)c2c(N=Nc3ccccc3)c(O)ccc2c1` here?
Its Potency is “inactive”.

With `NCCc1ccc(O)c(O)c1` as the molecule, how does the “activity change, negative = cytotoxicity” value read?
Its value is -8.38% [at 35.3 µM] (inactive).

Which Potency does the source give for `C=C1CC[C@H](O)CC1=C/C=C1\CCC[C@]2(C)[C@@H]([C@H](C)/C=C/[C@H](C)C(C)C)CC[C@@H]12` here?
The Potency was 43.6 µM (active).

For `NC(=O)NNc1ccccc1`, which Potency is on record?
The Potency was “inactive”.

With `CC(C)n1c(/C=C/[C@@H](O)C[C@@H](O)CC(=O)O)c(-c2ccc(F)cc2)c2ccccc21` as the molecule, how does the Potency read?
Its Potency is “inactive”.

With `O=S(=O)(Oc1ccc(Cl)cc1Cl)c1ccccc1` as the molecule, how does the “activity change, negative = cytotoxicity” value read?
The value was -27% (inactive).

For `NCCNCCNCCNCCN`, which Potency is on record?
Its Potency is “inactive”.

For `C=C(C)C(=O)OCCCCCCCCCCCC`, which Potency is on record?
Its Potency is “inactive”.

With `CCOC(=O)/C=C\C(=O)OCC` as the molecule, how does the Potency read?
Its Potency is “inactive”.

Which Potency does the source give for `O=[N+]([O-])C(CO)(CO)CO` here?
Its Potency is “inactive”.

For `O=[N+]([O-])c1cccc(Cl)c1`, which Potency is on record?
The Potency was “inactive”.

For `Cn1c([N+](=O)[O-])cnc1COC(N)=O`, which Potency is on record?
Its Potency is “inactive”.

Which “activity change, negative = cytotoxicity” value does the source give for `OCCOCCOCCOCCO` here?
The value was 3.05% (inactive).

Which Potency does the source give for `O=S(=O)(O)CCS` here?
Its Potency is “inactive”.

With `Nc1c(S(=O)(=O)O)cc(Br)c2c1C(=O)c1ccccc1C2=O` as the molecule, how does the “activity change, negative = cytotoxicity” value read?
The value was 0.256% [at 35.3 µM] (inactive).

For `OCC#CCO`, which Potency is on record?
Its Potency is “inactive”.

Which Potency does the source give for `CCC(C)C=O` (stereo not given) here?
The Potency was “inactive and 6.92 µM (active)”.

With `C=CC(=O)OCCCCCCCC(C)C` as the molecule, how does the “activity change, negative = cytotoxicity” value read?
Its value is 1.33% (inactive).

Which Potency does the source give for `Cc1cc(NS(=O)(=O)c2ccc(N)cc2)no1` here?
The Potency was “inactive”.

Which Potency does the source give for `OC[C@@H](O)[C@H](O)[C@H](O)[C@@H](O)CO` here?
The Potency was “inactive”.

Which “activity change, negative = cytotoxicity” value does the source give for `O=C(Oc1ccccc1)c1ccc(O)cc1` here?
Its value is -7.22% (inactive).

For `Cc1cc(O)c2c(c1)C(=O)c1cc(O)cc(O)c1C2=O`, which Potency is on record?
Its Potency is “inactive”.

Which “activity change, negative = cytotoxicity” value does the source give for `C/C=C(C)/C=C/C=C(C)C` here?
The value was 3.53% (inactive).

Which Potency does the source give for `C[C@@H]1O[C@@H](OC[C@H]2O[C@@H](Oc3c(-c4ccc(O)c(O)c4)oc4cc(O)cc(O)c4c3=O)[C@H](O)[C@@H](O)[C@@H]2O)[C@H](O)[C@H](O)[C@H]1O` here?
Its Potency is “inactive”.

With `CCCCCCCCCC(=O)O` as the molecule, how does the Potency read?
Its Potency is “inactive”.

For `CN(C)c1cccc(O)c1`, which Potency is on record?
Its Potency is “inactive”.

Which Potency does the source give for `CCOC(=O)[C@H](CCc1ccccc1)N[C@@H](C)C(=O)N1Cc2ccccc2C[C@H]1C(=O)O` here?
Its Potency is “inactive”.

Reference: PubChem BioAssay (Tox21)
